Bioassay records from PubChem.
Most compounds without a hit are left out; they make up all but 19% or so of the library.
DT40 TDP1 CPT: DT40-hTDP1 cell growth loss with CPT | chicken DT40 Tdp1-/-;hTDP1 cells + 20 nM CPT, ATP luminescence, 48 h | Potency, µM (titrated, usually from 46.2 µM), for inactives: at the highest dose activity change, negative = growth inhibition, most hits filed as inhibitors | 12% of 420,000 active; note: potency is the fitted concentration of half-maximal effect; % is set by controls: 0 for no effect and ±100 for the full control effect; nearly all actives have a fitted effect of over 55% in size
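Cell growth measured by CellTiter-Glo luminescence after a minimum 48 h, 37 C compound exposure with 20 nM CPT in Tdp1-knockout DT40 cells stably expressing hTDP1, seeded 400/well; qHTS titration format.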
SW480 rereplic: inducers of DNA re-replication in SW480 colon cancer cells. SW480 DNA re-replication, Hoechst DNA content imaging, 48 h. Potency, µM (doses to about 46.1 µM), inactives show at the top dose re-replication activation, actives largely listed as activators. 1.8% of 340,000 active; note: potency is the fitted concentration of half-maximal effect; % of control where 0% means no effect; nearly all actives have a fitted effect of over 55% in size
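Compounds, transferred as 23 nL by pin tool, were incubated with cells for 48 hr; DNA content per nucleus was then quantified by Hoechst staining and fluorescence plate imaging.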
MCF10A rerep: induces DNA re-replication in MCF 10a normal breast cells; MCF 10A DNA re-replication, Hoechst nuclear intensity, 48 h; Potency, µM (doses to about 46.1 µM), without a hit: top-dose activity, positive = re-replication, most hits filed as activators; AID 624296; 2.9% of 350,000 active; note: potency is the fitted concentration of half-maximal effect; % of control where 0% means no effect; nearly all actives have a fitted effect of over 50% in size
TDP1 cell noCPT: qHTS for Inhibitors of human tyrosyl-DNA phosphodiesterase 1 (TDP1): qHTS in cells in absence of CPT; Potency, µM (top dose mostly 46.2 µM), for the others: top-dose activity change, negative = growth inhibition, usual class: inhibitors; 15% of 420,000 active; DT40 Tdp1-/- hTDP1 cells, no CPT, ATP luminescence, 48 h; AID 686978, 2013; note: potency is the fitted concentration of half-maximal effect; % is set by controls: 0 for no effect and ±100 for the full control effect; nearly all actives have a fitted effect of over 55% in size
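Luminescent ATP content (CellTiter-Glo) served as the growth readout. Knockout chicken DT40 cells expressing human TDP1 were exposed to compounds without camptothecin for a minimum 48 hr at 37 °C.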
IL-1B inflam inh: blocks inflammasome-driven IL-1 beta release. 4.7% of 360,000 active. THP-1 LPS/ATP IL-1B secretion, AlphaLISA, 16 h; stronger effect = lower value. activity change, % at 57.5 µM; in the data active = activity change below about -50%; inconclusive = mostly about -30% to -49%; note: % is set by controls: 0 for no effect and ±100 for the full control effect
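Secreted IL-1B measured by AlphaLISA bead assay after 16 h compound exposure of THP-1 cells; compounds (final up to 57.5 uM) added 1 h before LPS (250 ng/mL) and ATP (1.25 mM) stimulation; lower signal means less secretion.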
Chronic BCR inh: chronic active BCR signaling inhibition | ABC-DLBCL IkBa-CBG/CBR reporter, luminescence ratio, 4 h | Potency, µM (series often up to 46.1 µM), without a hit: top-dose activity change, negative = inhibition, actives largely listed as inhibitors | AID 493014 | 0.05% of 340,000 active; active = well fitted inhibition curve with a large enough effect in the signal ratio, with a control signal flat, not every such curve was filed as active; inconclusive = small, poorly fitted or top-dose-only effect, or effect the other way, or a change in a side signal; the % refers to the signal ratio;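 note: potency is the fitted concentration of half-maximal effect; plate controls were basal doxycycline-induced cells for no effect and cells given 10 µM MG132 for full effect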
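Compounds up to 46 uM were incubated four hours with TMD8 cells whose green CBG68 luciferase is fused to IkappaBalpha; red CBR luminescence normalised the signal, and concentration-effect curves were fitted to fusion, red and ratio data.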
Numbers without * were called inactive; ? = inconclusive; nt = not tested or not shown; [ ] = another dose, or the depositor's remark. Unless noted, calls come from the whole dose curve; as a rule, active = well fitted curve in the direction sought with a large enough effect; inconclusive = small, poorly fitted or top-dose-only effect, or another doubt; inactive = no such curve, though single readings can be large; an effect the other way counts as inactive or inconclusive.

SMILES | DT40 TDP1 CPT | SW480 rereplic | MCF10A rerep | TDP1 cell noCPT | IL-1B inflam inh | Chronic BCR inh
O=C(Nc1cccnc1)c1ccc([N+](=O)[O-])s1 | 0.73µM* | ? | ? | 0.65µM* | -2 | ?
CSc1cccc(NC(=S)N(CCCN2CCCC2)Cc2cccn2Cc2ccc(Cl)cc2)c1 | ? | ? | 21µM* | 9.2µM* | ? | ?
Cc1cc(C)c2c(N)c(C(=O)Nc3c(C)n(C)n(-c4ccccc4)c3=O)sc2n1 | 27% | ? | 4% | 26% | -26 | -1%
COc1ccc(C(C(=O)Nc2ccc3c(c2)OCO3)N(C)C(=O)Cc2c[nH]c3ccccc23)cc1 (configuration not stated) | 18µM* | 2% | 17% | ? | -58* | -3%
Cc1sc2ncnc(N3CCC(C(=O)Nc4nc(-c5ccc(F)cc5)cs4)CC3)c2c1C | ? | -3% | 26% | 16µM* | 14 | ?
Cc1ccc(OCC(=O)OCc2cc(=O)n3ccsc3n2)cc1C | -11% | nt | nt | ? | nt | nt
Cc1ccc(C)c(Cn2c(CN(C)Cc3ccccc3)nc3c2c(=O)n(C)c(=O)n3C)c1 | 18µM* | -3% | ? | 15µM* | -7 | 4%
O=C(Nc1nncs1)c1cc(S(=O)(=O)N2CCCCC2)ccc1Cl | 0% | -8% | 1% | -22% | 7 | 8%
COc1ccc(CCNC(=O)C2CC3Cn4c(nc5cc(Cl)c(Cl)cc54)C3N2C)cc1 (configuration not stated) | 21µM* | 6% | -2% | ? | 0 | -5%
COc1cccc(NC(=O)CN2C(=O)COc3ccc(S(=O)(=O)N4CCC(C)CC4)cc32)c1 | ? | -29% | -3% | ? | ? | ?
O=c1[nH]c(CN2CCN(C/C=C/c3ccccc3)CC2)nc2cc(Cl)ccc12 | ? | ? | ? | 21µM* | -72* | 2%
CC(C)(C)c1ccc(S(=O)(=O)/C=C\C#N)cc1 | 0.47µM* | nt | nt | 0.53µM* | nt | nt
CCOC(=O)C1(CCOc2ccccc2)CCN(Cc2ccc(OC)c(COC)c2)CC1 | 18µM* | ? | ? | 18µM* | -52* | -10%
O=C(Nc1ccccc1C(=O)NCc1cccnc1)c1ccccc1F | -5% | -2% | 4% | 23% | -12 | 4%
CCOc1ccc(C2=CSC3=NCCN23)cc1 | -13% | 2% | 4% | -26% | -11 | 2%
Cc1cc(N2CCN(C(C(=O)NC3CCCC3)c3ccco3)CC2)c2ccccc2n1 (configuration not stated) | 21µM* | nt | nt | 23µM* | -14 | nt
CC(C)NC(=O)C(C)Oc1ccc(S(=O)(=O)NCc2ccc3c(c2)OCO3)cc1 (configuration not stated) | 8% | -1% | -1% | -15% | 26 | 3%
CC(=O)c1ccc(NC(=O)c2ccccc2-c2ccccc2C(=O)O)cc1 | -13% | 1% | -10% | -3% | 8 | 3%
Cc1ccn(-c2cc(O)c(-n3ccc(C)n3)cc2O)n1 | -5% | 1% | -1% | ? | -23 | -1%
Oc1c(Br)cc(Br)cc1C=Nc1ccc2c(c1)OCCO2 | -11% | -6% | -1% | ? | 26 | 11%
CCCc1nn(C)c2c(=O)[nH]c(-c3cc(S(=O)(=O)Nc4ccc(NC(C)=O)cc4)ccc3OCC)nc12 | 10µM* | 7% | 15% | ? | ? | -1%
COc1ccc(C(=O)/C=C/c2ccccc2)c(OC)c1 | -104% | 28% | ? | 12µM* | -111* | ?
CC1(C)Cc2ccccc2C2CC(O)C(=O)N21 (configuration not stated) | 15µM* | 5% | -6% | ? | -1 | -1%
